Coupling enz: inhibits coupling enzyme system, counter-screen for aldolase hits. coupling enzyme system counterscreen, AmpLite Red fluorescence. activity change, negative = inhibition, % at 58.2 µM, hits read low. actives 0.67% (n = 290,000). AID 2472; in the data active means activity change below about -30%; further: on the % scale 0 is the no-effect control and ±100 the full control effect
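Final compound at 57.5 uM, incubated 10 min at RT with coupling enzyme reagent (glyceraldehyde-3-phosphate), then 20 min with substrate and AmpLite Red detection. Fluorescence read at 525/598 nm; tests interference with the coupling assay, not aldolase inhibition.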
TR SRC2 fluor cs: Texas Red fluorescence interference in TRb-SRC2 counter-screen | TRb/SRC2 Texas Red total fluorescence interference | Potency, µM (highest dose often 106 µM), without a hit: at the top dose fluorescence change, negative = quenching | actives 0.29% (n = 280,000) | AID 1479; active means well fitted curve in either direction with a large enough effect; inconclusive means small, poorly fitted or top-dose-only effect; further: potency means the concentration at half of the fitted maximal effect; on the % scale 0 is the no-effect control and ±100 the full control effect
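Human TRb ligand-binding domain at 0.6 uM with 20 nM Texas Red SRC2 peptide in Tris buffer containing 1 uM T3 and 5% DMSO, incubated with compound 5 h at ambient temperature. Total fluorescence (555/632 nm) calculated as parallel + 2 × perpendicular.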
HTT aggregate: reduces HttQ103-GFP aggregates in PC12 cells; PC12 HttQ103-GFP aggregates, Acumen cytometry, 40 h; Potency, µM (highest dose often 46.1 µM), without a hit: at the top dose activity change, negative = inhibition, usual class: inhibitors; actives 1.1% (n = 220,000); AID 1688; further: potency means the concentration at half of the fitted maximal effect; on the % scale 0 is the no-effect control and ±100 the full control effect; nearly all actives have a fitted effect of over 60% in size
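Read-out: GFP aggregate count by laser scanning cytometer (488 nm excitation, 500-530 nm emission, 1–25 µm objects >6 SD above background). Cells: PC12, inducible HTTex1-Q103-GFP, 100 nM tebufenozide; compounds titrated.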
TRb SRC2 PPI: inhibitors of human thyroid hormone receptor beta-SRC2 interaction | TRbeta-SRC2 peptide binding, fluorescence polarization; receptor liganded with 1 µM T3 | Potency, µM (doses to about 106 µM), for inactives: at the top dose activity change, negative = inhibition, usual class: inhibitors | actives 0.065% (n = 280,000) | AID 1469;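 further: potency means the concentration at half of the fitted maximal effect; plate controls were bound peptide for no effect and peptide without receptor for full effect; nearly all actives have a fitted effect of over 50% in size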
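Binding of a 20-amino-acid Texas Red SRC2 peptide (20 nM) to TRb ligand-binding domain (0.6 uM) with agonist T3 at 1 uM was followed by fluorescence polarization after a 5 hr room-temperature incubation.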
HTT cytoprotect: Huntington cell model cytoprotection by ATP luminescence | AID 1471 | Potency, µM (top dose mostly 56.4 µM), for the others: cytoprotection (ATP increase), hits mostly activators | PC12 HTT-Q103 induced, cytoprotection, ATP luminescence, 40 h | actives 0.14% (n = 230,000); further: potency means the concentration at half of the fitted maximal effect; % of control where 0% means no effect; nearly all actives have a fitted effect of over 45% in size
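Compounds were screened for protection of PC12 cells against cell death after tebufenozide induction (100 nM final) of mutant Huntingtin exon 1 (Q103) fused to GFP.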
KDM4E inh: JMJD2E (human) inhibition | B2RXH2 | JMJD2E catalytic domain, FDH-coupled NADH fluorescence (FDH is formaldehyde dehydrogenase) | Potency, µM (top dose mostly 57.1 µM), inactives show at the highest dose activity change, negative = inhibition, actives largely listed as inhibitors | actives 1.6% (n = 230,000) | AID 2147; active means well fitted inhibition curve with a large enough effect, not every such curve was filed as active; inconclusive means small, poorly fitted or top-dose-only effect, or another doubt; inactive means no such curve, though single readings can be large or run the other way;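 further: potency means the concentration at half of the fitted maximal effect; 0% = wells with enzyme and -100% = buffer wells without enzyme; nearly all actives have a fitted effect of over 50% in size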
Target sequence (B2RXH2 1-337 limits assumed): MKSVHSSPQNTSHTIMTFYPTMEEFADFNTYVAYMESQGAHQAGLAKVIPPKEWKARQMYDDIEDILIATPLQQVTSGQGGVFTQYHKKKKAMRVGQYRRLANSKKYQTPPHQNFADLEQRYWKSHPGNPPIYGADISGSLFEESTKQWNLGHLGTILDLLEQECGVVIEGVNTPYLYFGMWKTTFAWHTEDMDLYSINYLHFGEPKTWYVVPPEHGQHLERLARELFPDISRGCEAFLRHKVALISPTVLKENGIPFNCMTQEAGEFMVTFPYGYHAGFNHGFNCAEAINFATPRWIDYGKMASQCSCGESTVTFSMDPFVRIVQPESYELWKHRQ
An asterisk follows results filed as active; ? = inconclusive; / = no result shown; ! = not active in a repeat; [ ] = another dose, or the depositor's remark. Sampled rows, rich in hits. Any-hit rate of the full collection: about 2%. Unless noted, the call rests on the fitted dose curve; in most records, active means well fitted curve in the direction sought with a large enough effect; inconclusive means small, poorly fitted or top-dose-only effect, or another doubt; inactive means no such curve, though single readings can be large; an effect the other way counts as inactive or inconclusive.

SMILES	Coupling enz	TR SRC2 fluor cs	HTT aggregate	TRb SRC2 PPI	HTT cytoprotect	KDM4E inh
CC1(C)c2ccccc2N2CCC(=O)NC21/C=C/c1ccco1 (centres undefined)	2	45µM*[fluorescent]	-19%	?	-6%[0.074 µM]	?
CCc1nn2c(=O)cc(COC(=O)c3ccc(NC(=O)CCc4ccccc4)cc3)nc2s1	/	-1%	/	-9%	/	/
CC(C)(C)C(=O)[C@@H]1[C@@H]2C(=O)N(Cc3ccccc3)C(=O)[C@@H]2[C@H]2c3ccccc3C=CN12	-12	3%	9%[9.22 µM]	4%	1%	-26%
COc1ccc(N2CCN(C(=O)c3cn(C4CCCCC4)c(=O)c4c3c3ccccc3n4C)CC2)cc1	/	0%	/	-9%	/	/
Cc1ccc(-c2nnn(CC(=O)N(CC(=O)NCCC(C)C)c3ccc(F)cc3)n2)cc1	/	2%	/	-1%	/	/
CCCCN1C(=O)c2[nH]nc(-c3ccccc3O)c2C1c1ccc(C(C)(C)C)cc1 (centres undefined)	/	7%	/	-5%	/	/
O=C(O)CSc1nnc(CNc2ccc(F)cc2)n1-c1ccccc1	6	-1%	-10%[9.22 µM]	-7%	5%[10 µM]	-2%
CN(C)Cc1c(O)ccc2ccccc12	-10	-1%	-21%[9.22 µM]	-4%	-6%[10 µM]	?
O=C(NC1CCCC1)c1ccc2nc(-c3ccco3)c(-c3ccco3)nc2c1	-30*	-6%	-13%	1%	-10%	-3%
COc1cccc(/C=N/NC(=O)c2c(C)nc3ccc(Br)cn23)c1O	-1	0%	2.2µM*	1%	-155%	?
CCOc1ccc(C(=O)Nc2cc(-c3nc4ccccc4[nH]3)ccc2Cl)cc1[N+](=O)[O-]	4	?	13µM*	?	-8%[10 µM]	-8%
COc1cc(/C=C/c2nc(C#N)c(N3CCCCC3)o2)cc(OC)c1OC	/	-1%	/	4%	/	/
CCCn1c(C)nc2c(NCCCCN3CCCC3)nc(C)nc21	1	-2%	/	2%	29%	0%
CCCCCC#CCC#CCC#CCC#CCCCC(=O)O	4	-26%	27%	20%	13%	16µM*!
CCOC(=O)NC(NS(=O)(=O)c1ccccc1)(C(=O)OCC)C(F)(F)F (centres undefined)	2	-2%	-20%	-2%	/	-9%
Oc1ccccc1-c1nc2c3ccccc3c3ccccc3c2[nH]1	-47*	-4%	-2%[9.22 µM]	2%	-4%[10 µM]	?
COc1ccc(N2CSC3=C(C#N)C(c4cc(OC)ccc4OC)CC(=O)N3C2)c(OC)c1 (centres undefined)	-46*	1%	-6%	-5%	-27%	-22%
COc1ccc(NC(=O)Nc2nnc(-c3ccncc3)s2)cc1	-2	-6%	20µM*	-1%	-23%	?
O=S(=O)(c1ccccc1)N1CCN(c2cc(-c3ccccc3)nc3ncnn23)CC1	8	-4%	11µM*	11%	-19%[10 µM]	?
CCCSCCCNC(=O)C1CCN(C(=O)c2cc3sccc3n2C)CC1	/	32µM*[quencher]	/	-9%	/	/
O=C(O)CN1C(=O)/C(=C/c2ccc(SCc3ccccc3)o2)SC1=S	-55*	-9%	16%	6%	-73%	?
N=c1n(CCN2CCOCC2)c2ccccc2n1CC(=O)c1cccc([N+](=O)[O-])c1	-11	/	/	/	/	/
COc1ccc(CN2COc3ccc4c(-c5ccccc5)cc(=O)oc4c3C2)cc1OC	/	-7%	/	7%	/	/
CCN1CCN(CCCNC(=O)Cn2c(-c3cccs3)cc3cc(F)ccc32)CC1	/	141µM*[quencher]	/	?	/	/
COc1ccc(-c2noc(CSc3nnc(Cc4ccccc4)n3-c3ccccc3)n2)cc1OC	/	0.28µM*[quencher]	/	-23%[53 µM]	/	/
CCOC(=O)C1=C([Si](C)(C)C)c2ccccc2N(S(=O)(=O)C(F)(F)F)C1C(=O)OCC (centres undefined)	-5	3%	/	14%	-68%	/
CC[C@H](C)[C@H](NC(=O)CNC(=O)[C@H](CCCNC(=N)N)NC(=O)CNC(=O)[C@@H](NC(=O)[C@H](Cc1ccc(O)cc1)NC(=O)[C@H](Cc1c[nH]c2ccccc12)NC(=O)[C@H](C)NC(=O)[C@@H]1CCCN1C(=O)[C@H](CC(N)=O)NC(=O)[C@@H](NC(=O)[C@H](CC(=O)O)NC(=O)[C@@H]1CCCN1C(=O)[C@@H](N)[C@@H](C)O)[C@@H](C)CC)[C@@H](C)O)C(=O)N[C@@H](CCCNC(=N)N)C(=O)N1CCC[C@H]1C(=O)N[C@H](C(=O)NCC(=O)N[C@@H](CCCNC(=N)N)C(=O)N[C@@H](Cc1ccccc1)C(N)=O)C(C)C	0	-8%	/	-4%	/	/
COc1ccccc1NC(=S)NNC(=O)c1cc(C)n(C)n1	-6	-6%	-23%	-7%	?	18µM*
O=C(O)CCCCCNC(=O)Nc1ccc2c(c1)OCCO2	5	-1%	25%	11%	-11%	7%
